# Screening data: PubChem BioAssay, National Center for Advancing Translational Sciences (NCATS)
# NS1 function inh – qHTS Assay for Inhibitors of Influenza NS1 Protein Function. Potency, µM (highest dose often 46.1 µM), inactives show at the highest dose activity, positive = more growth. 270,000 compounds, 0.4% hits. AID 2326, 2010; calls by dose curve; further: potency means the concentration at half of the fitted maximal effect; actives are rising curves; nearly all actives have a fitted effect of over 50% in size
#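 S. cerevisiae expressing influenza A NS1, grown in glucose, washed, then diluted 1:100 into pH 6.0 -URA galactose medium with 23 nl compound. Growth recovery read as OD600; NS1-free strain serves as control.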
# AmpC inh detg – qHTS Inhibitors of AmpC Beta-Lactamase (assay with detergent); P00811; Potency, µM (top dose mostly 114 µM), without a hit: top-dose activity change, negative = inhibition, most hits filed as inhibitors; AmpC hydrolysis of nitrocefin, absorbance 480 nm, 0.01% Triton; 370,000 compounds, 0.041% hits;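 further: potency means the concentration at half of the fitted maximal effect; 0% = no-compound wells and -100% = no-enzyme wells; nearly all actives have a fitted effect of over 25% in size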
# Target sequence (P00811 whole entry, looked up): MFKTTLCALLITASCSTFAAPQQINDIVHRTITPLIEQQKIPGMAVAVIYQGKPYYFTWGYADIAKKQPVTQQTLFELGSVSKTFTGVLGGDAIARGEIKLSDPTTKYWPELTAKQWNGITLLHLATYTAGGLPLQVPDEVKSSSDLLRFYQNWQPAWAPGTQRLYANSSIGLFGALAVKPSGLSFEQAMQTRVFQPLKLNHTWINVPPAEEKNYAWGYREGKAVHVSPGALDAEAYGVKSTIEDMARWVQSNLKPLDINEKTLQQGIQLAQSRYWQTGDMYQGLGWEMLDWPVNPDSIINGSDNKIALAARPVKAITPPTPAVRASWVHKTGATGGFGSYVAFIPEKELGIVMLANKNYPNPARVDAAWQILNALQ
#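 20 mM phosphate pH 7.0 + 0.01% (detergent screen) or 0.0001% Triton X-100; 5.3 nM AmpC reagent; cpd preinc 15 min RT; nitrocefin (800 uM stock) to start; A480 q20 s × 4 min; Activity was normalised to no-enzyme and no-compound control wells.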
# AmpC no deterg – qHTS Inhibitors of AmpC Beta-Lactamase (assay without detergent) | AmpC nitrocefin hydrolysis, absorbance 480 nm, 0.0001% Triton | P00811 | 330,000 compounds, 0.52% hits | Potency, µM (highest dose often 57.1 µM), without a hit: at the top dose activity change, negative = inhibition, most hits filed as inhibitors;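 further: potency means the concentration at half of the fitted maximal effect; plate controls were no compound for no effect and no enzyme for full effect; nearly all actives have a fitted effect of over 20% in size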
#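 AmpC (5.3 nM in the dispensed reagent) in 20 mM phosphate pH 7.0 with 0.01% (detergent screen) or 0.0001% Triton X-100 was preincubated with compounds for 15 min at room temperature. Nitrocefin was then added from an 800 uM solution, and hydrolysis was followed at 480 nm.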
# Shiga toxin inh – A qHTS for Small Molecule Inhibitors of Shiga Toxin; Vero cells, Shiga toxin protein synthesis inhibition reporter; inhibition, % at 38.7 µM; 290,000 compounds, 9.2% hits; in the data active means inhibition mostly above about 28%, no sharp cut-off; inactive means mostly below about 43%; further: 0% is about no effect
# CHX counter – Cycloheximide Counterscreen for Small Molecule Inhibitors of Shiga Toxin. cell reporter, cycloheximide protein synthesis inhibition counterscreen. max response, %. 300,000 compounds, 12% hits. AID 2314, 2010; in the data active means max response mostly above about 13%, no sharp cut-off; inactive means mostly below about 14%; further: read at 38.3 µM for the half of the compounds with a filed dose; 0% is about no effect
# * marks the source's active call; other numbers are inactive results; i = inactive; u = inconclusive; x = no result shown; + = active, no number. The sample as a whole holds a higher share of hits than the screen did. Unless noted, the call rests on the fitted dose curve; in most records, active means well fitted curve in the direction sought with a large enough effect; inconclusive means small, poorly fitted or top-dose-only effect, or another doubt; inactive means no such curve, though single readings can be large; an effect the other way counts as inactive or inconclusive.
SMILES,NS1 function inh,AmpC inh detg,AmpC no deterg,Shiga toxin inh,CHX counter
O=C(Nc1ccc2c(c1)CCC2)c1cnccn1,-5.3%,u,-25.9%,108.9*,45.9*
CC(=O)c1c(C)[nH]c(C(=O)OCc2nnc(-c3ccc([N+](=O)[O-])cc3)o2)c1C,x,x,-12.2%,x,x
Cc1cccc(C(=O)NCC(=O)OCC(=O)c2cc(C)n(CC3CCCO3)c2C)c1 (stereo not given),x,-5.0%,21.7%,88.7*,47.7*
COc1cccc(-c2cc(C(=O)N3CCCCC3C)no2)c1 (stereo not given),-7.9%,0.3%,5.6%,104.8*,28.0*
COc1ccc(C(=O)O/N=C(\N)c2ccc(OC)c(OC)c2)cc1,-33.1%,-4.8%,1.2%,159.9*,26.9*
COc1ccc(CCNC(=O)c2ccc3c(c2)N(Cc2ccc(F)cc2)C(=O)CS3)cc1OC,x,19.3%,x,x,x
CC12CCC(C(=O)Nc3nccs3)(OC1=O)C2(C)C (stereo not given),-5.7%,u,64.3%,-10.4,12.7
CN(C)S(=O)(=O)c1cccc(NC(=O)CCCSc2ccccc2)c1,7.4%,-2.2%,-10.5%,35.4,1.6
COc1ccc2[nH]c3c(c2c1)CCN1C(=O)N([C@@H](C)C(=O)NCc2ccc(C)cc2)C(=O)[C@]31C,18.8%,-12.5%,68.3%,-8.2,-1.6
O=C(CN1C=NS(=O)(=O)c2ccccc21)Nc1ccc(F)cc1,x,8.5%,x,x,x
Fc1ccc2c(c1)-c1c(cnc3cc(-c4ccc(Cl)cc4)nn13)CO2,x,-0.6%,x,x,x
Oc1ccc(N2CCN(CC(O)c3ccccc3)CC2)cc1 (stereo not given),10.4%,u,14.3%,-12.2,-2.8
CCn1c(SCc2nc(-c3ccccc3)no2)nnc1-c1ccco1,-12.0%,u,-10.7%,11.1,9.9
COc1cccc(C(=O)Nc2nnc(-c3ccc(Cl)cc3)o2)c1,-87.9%,0.4%,-20.4%,-3.2,-4.6
CCOC(=O)C(C)Sc1nc(=O)n2cc(C)ccc2n1 (stereo not given),2.7%,0.2%,-15.9%,23.5,12.5
CCc1ccc(-c2ccc(C(=O)Oc3ccc(Br)cc3)cc2)nc1,x,5.7%,x,x,x
COc1cccc(CSc2nc3n(n2)C(CC(C)C)C(C(=O)Nc2ccccc2C)=C(C)N3)c1 (stereo not given),x,-1.4%,x,x,x
CN(C)/C=N/C(=S)Nc1cc(Cl)cc(Cl)c1,6.8%,7.3%,4.8%,-6.0,3.7
COc1cc2c(cc1OC)-c1nnc(C)n1C(C)(C)C2,2.2%,-10.4%,-13.6%,-16.6,-4.6
Cc1ccc(-c2ccc(/C=C3\SC(N4CCOCC4)=NC3=O)o2)cc1,x,-2.8%,129.1%,21.8,7.4
COc1cccc(/C=C2\C(=O)C(=O)c3ccccc32)c1,9.3%,u,-24.0%,76.8,21.0*
Cc1ccc(Nc2nc(-c3c(C)nc4ncccn34)cs2)cc1,-14.5%,u,44.9%,-5.4,-0.6
CCCN1C(=O)c2ccc(C(=O)Nc3ccccc3C(=O)O)cc2C1=O,-2.0%,-0.5%,-29.2%,46.5,15.6*
Cc1ccc(-c2cc(=O)c3cc(Cl)ccc3[nH]2)cc1,3.1%,-4.0%,-15.2%,38.9*,25.8*
COCc1ccc(C(=O)NC2CCCc3c2cnn3-c2cc(C)cc(C)c2)s1 (stereo not given),-23.0%,u,151.1%,26.8*,12.3
SMILES,NS1 function inh,AmpC inh detg,AmpC no deterg,Shiga toxin inh,CHX counter
c1ccc(-c2nc(N3CCOCC3)sc2-c2ccccc2)cc1,-14.2%,-14.3%,53.5%,-0.9,8.0
Cc1ccnc(NC(=O)CNC(=O)c2ccccc2Br)c1,2.5%,-8.7%,1.6%,53.6*,52.5*
CCOc1ncccc1C(=O)NCc1ccc(OC)c(OC)c1,-4.8%,-9.7%,-9.7%,-6.5,1.6
CCc1cccc(C)c1NC(=O)COC(=O)CSCc1ccccc1,x,x,-12.7%,x,x
Cc1nc(-c2ccccc2)nc2[nH]c(C(C)C)cc(=O)c12,-44.4%,-0.8%,u,-3.9,-2.7
Cc1cc(=O)oc2cc(OCC(=O)N3CCN(C(=O)C4COc5ccccc5O4)CC3)c(Cl)cc12 (stereo not given),14.5%,-7.5%,2.3%,-3.8,1.2
Cc1cccc(NC(=O)CSc2nccn2Cc2ccco2)c1C,1.2%,10.5%,-6.4%,53.3,17.7*
Cc1ccnc(NC(=O)CCNC(=O)c2ccccc2Cl)c1,7.6%,-14.0%,0.3%,123.6*,35.5*
Cc1cccnc1NC(=O)CNC(=O)c1cccs1,x,0.1%,-11.5%,x,x
CC(=O)Nc1cccc(C(=O)NC2CCCc3c2cnn3-c2cc(C)cc(C)c2)c1 (stereo not given),0.0%,u,124.1%,23.5,24.9*
Cc1c(NC(=O)c2ccccc2)cccc1[N+](=O)[O-],-2.6%,0.8%,-28.9%,+,17.5*
O=C(Cc1ccc(Br)cc1)Nc1ncc([N+](=O)[O-])s1,-30.3%,2.1%,-43.3%,95.5*,67.6*
O=C1/C(=C/c2cccs2)SC(=S)N1c1cccc(O)c1,2.2%,9.4%,-49.8%,60.7,25.9*
CCOc1ccc(N2C=Nc3ccc(OCC)cc3C2)cc1,-3.0%,-7.6%,-2.5%,48.2*,14.0*
CCc1ccc(C(=O)NNc2ccc(S(N)(=O)=O)cc2)cc1,-0.3%,5.9%,-11.4%,14.2,1.4
CN(C)CC(C)(C)CNC(=O)CC1C(=O)NCCN1Cc1ccc(-c2ccccc2)cc1 (stereo not given),7.3%,4.3%,132.1%,4.6,-4.5
O=C(c1ccc(-c2nc3ccccc3s2)o1)N1CCN(c2ccccc2O)CC1,-30.2%,2.8%,-2.2%,44.9,37.0*
COc1cc(CNc2ccc(CNc3ncn[nH]3)cc2)cc(Cl)c1OCc1ccccc1,u,u,-0.6%,11.9,9.3
CC(=O)c1cccc(NC(=O)CCCSc2ccccc2)c1,-28.9%,-13.8%,-28.2%,19.6*,8.5
COc1ccccc1OCCSc1nc2ccccc2c(=O)[nH]1,u,-0.7%,-21.6%,48.2*,13.8*
O=C(/C=C/c1c(F)cccc1Cl)Nc1nc2ccccc2[nH]1,10.2%,-2.6%,-8.8%,80.7*,36.0*
CC(=O)n1cc(/C=N/NC(=O)c2ccc(Cl)cc2)c2ccccc21,-0.8%,1.4%,-24.8%,61.3*,41.0*
CC(C)(C)C(=O)NC(=S)Nc1sc2c(c1C(N)=O)CCC2,-36.1%,-7.2%,-33.4%,23.0,22.4*
O=C(CSc1nnc(-c2ccncc2)n1Cc1ccco1)c1ccc(Cl)cc1,-18.0%,-4.4%,5.7%,0.2,-3.2
c1ccc(-c2nnc(-c3c[nH]c4ccccc34)nc2-c2ccccc2)cc1,26.5%,2.7%,-11.3%,-2.6,-0.5
SMILES,NS1 function inh,AmpC inh detg,AmpC no deterg,Shiga toxin inh,CHX counter
CSc1nn(Cc2cccc(F)c2)c(N(C(C)=O)C(C)=O)c1S(=O)(=O)c1ccccc1,x,-3.7%,x,x,x
O=C1NCCN/C1=C\C(=O)c1ccc(Br)cc1,-31.1%,1.3%,6.8%,64.5*,44.9*
C=CCN(c1ccc(C(=O)NCCN2CCOCC2)cc1)S(C)(=O)=O,-11.4%,u,0.0%,-1.7,-1.7
O=C(CCSCc1ccccc1Cl)NC1CCCCC1,x,2.5%,-1.2%,95.1*,37.3*
COc1cc(/C=C(/C(=O)c2cccs2)c2nc3ccccc3[nH]2)cc(OC)c1O,4.5%,u,-7.9%,90.5*,24.2*
CC(C)Cc1cc(C(=O)Nc2ccc(Br)cc2)no1,4.5%,-1.8%,-14.5%,68.7,35.5*
O=C(Nc1ccc2oc(-c3cccnc3)nc2c1)c1ccc(-c2ccccc2OC(F)(F)F)o1,x,23.0%,x,x,x
COc1ccccc1NC(=O)NCCCCc1ccccc1,-60.8%,5.7%,-37.8%,21.9,10.1
